PubChem BioAssay
Values without a mark were called inactive. The rule behind the calls is not given here.

What follows are compounds tested on Aerobactin synthetase IucA (Klebsiella pneumoniae hvKP1) (assay: Biochemical IucA enzyme inhibition primary screen of the Spectrum library (AID 1346200;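 note: 100% = wells without compound and 0% = wells lacking enzyme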)). Details: malachite green pyrophosphate, A620, at 8 µM, hits give low values.

Row | Compound | activity remaining
1 | COC(=O)c1c(OC)cc2c(c1C)Oc1c(Cl)c(O)c(Cl)c(C)c1C(=O)O2 | 116%
2 | O=c1c(O)c(-c2ccc(O)cc2)oc2ccccc12 | 104%
3 | NC[C@@H]1O[C@H](O[C@@H]2[C@@H](CO)OC(O[C@@H]3[C@@H](O)[C@H](N)C[C@H](N)[C@H]3O[C@H]3O[C@H](CO)[C@@H](O)[C@H](O)[C@H]3N)[C@@H]2O)[C@H](N)[C@@H](O)[C@@H]1O (stereo not given in full) | 97.1%
4 | CCN(CC)CCNC(=O)COc1ccc(OC)cc1 | 108%
5 | CCCCOc1ccc(OCCCN2CCOCC2)cc1 | 104%
6 | CCCCC(=O)N(Cc1ccc(-c2ccccc2-c2nn[nH]n2)cc1)[C@H](C(=O)O)C(C)C | 121%
7 | NCC(=O)CCC(=O)O | 77.6%
8 | CCCCCCCCCCCCCCCCCCOCC(O)CO (stereo not given) | 104%
9 | C=C1CCC2[C@](C)(CO)[C@H](O)CC[C@@]2(C)[C@@H]1C/C=C1/C(=O)OC[C@H]1O (stereo not given in full) | 108%
10 | CCC(=O)O[C@]1(C(=O)CCl)[C@@H](C)CC2C3CCC4=CC(=O)C=C[C@]4(C)[C@@]3(F)[C@@H](O)C[C@@]21C (stereo not given in full) | 112%
11 | COC(=O)[C@@H]1OC(=O)C2OC23[C@@]1(C)CCC1[C@@]2(C)CCC(=O)C(C)(C)C2C[C@@H](OC(C)=O)[C@]13C (stereo not given in full) | 112%
12 | COc1cc(/C=C/C(=O)/C=C(O)/C=C/c2ccc(O)c(OC)c2)ccc1O | 103%
13 | CC(C)=CCC[C@](C)(O)C1CC=C(C)CC1 (stereo not given in full) | 118%
14 | C=CCS(=O)C[C@H](N)C(=O)O (stereo not given in full) | 125%
15 | COc1c(C(C)C)oc2cc3oc(=O)ccc3cc12 | 102%
16 | COc1cc(CNC(=O)CCCC/C=C/C(C)C)ccc1O | 109%
17 | COc1ccc(-c2coc3cc(O)ccc3c2=O)cc1 | 109%
18 | COC1=C(O)C(=O)c2c(cc3oc(C(C)=O)c(O)c3c2O)C1=O | 108%
19 | O=C(O)c1cc(O)c2c(c1)[C@@H]([C@H]1c3cc(C(=O)O)cc(O)c3C(=O)c3c(O[C@H]4O[C@H](CO)[C@@H](O)[C@H](O)[C@H]4O)cccc31)c1cccc(O[C@H]3O[C@H](CO)[C@@H](O)[C@H](O)[C@H]3O)c1C2=O | 98.9%
20 | Nc1nc2c(c(=O)[nH]1)N(C=O)C(CNc1ccc(C(=O)N[C@@H](CCC(=O)O)C(=O)O)cc1)CN2 (stereo not given in full) | 104%

Row | Compound | activity remaining
21 | O=C(Nc1ccc(C(=O)O)c(O)c1)c1ccccc1 | 89.3%
22 | CN1CCCC(n2nc(Cc3ccc(Cl)cc3)c3ccccc3c2=O)CC1 (stereo not given) | 106%
23 | C[C@H]1OC(n2cc(F)c(=O)[nH]c2=O)C(O)[C@@H]1O (stereo not given in full) | 121%
24 | Cc1c(C(N)=O)cc([N+](=O)[O-])cc1[N+](=O)[O-] | 106%
25 | C=CCCCCCCCCCCCC(O)CC(O)CO (stereo not given) | 76.1%
26 | COc1ccc([C@@H]2CC(=O)c3c(O)cc(O)cc3O2)cc1O | 115%
27 | C=C1[C@H]2CC[C@@]3(C)[C@H](c4ccoc4)OC(=O)C[C@]13O[C@H]1C[C@H](O)C(C)(C)[C@H](CC(=O)OC)[C@]12C | 107%
28 | CN(Cc1cc(Br)cc(Br)c1N)C1CCCCC1 | 112%
29 | CC1=C(C/C=C(\C)CCC[C@H](C)CCC[C@H](C)CCCC(C)C)C(=O)c2ccccc2C1=O | 114%
30 | COc1cc(C)c2c(c1C=O)Oc1c(c(C)c(O)c3c1C(O)OC3=O)OC2=O (stereo not given) | 114%
31 | CC(C)(C)NCC(O)COc1cccc2c1C[C@H](O)[C@H](O)C2 (stereo not given in full) | 103%
32 | CC(C)C1CCC(C(=O)N[C@@H](Cc2ccccc2)C(=O)O)CC1 (stereo not given in full) | 118%
33 | CC(C)(O)[C@@H]1CC[C@](C)([C@H]2[C@@H](O)C[C@@]3(C)C4C[C@H](O[C@@H]5O[C@H](CO)[C@@H](O)[C@H](O)[C@H]5O)C5C(C)(C)[C@@H](O[C@@H]6OC[C@@H](O)[C@H](O)[C@H]6O)CC[C@@]56C[C@@]46CC[C@]23C)O1 (stereo not given in full) | 93%
34 | CC(CCC(=O)O)[C@H]1CCC2C3CC[C@@H]4CCCC[C@]4(C)C3CC[C@@]21C (stereo not given in full) | 108%
35 | Oc1cc2c(cc1O)C(c1ccccc1)CNCC2 (stereo not given) | 88.1%
36 | CC(C1OC(C)(C)C(O)C1O)[C@@H]1CC[C@]2(C)C3=CCC4C(C)(C)C(=O)CC[C@]4(C)C3CC[C@@]12C (stereo not given in full) | 111%
37 | CCOC(=O)c1c(C)cc(O)cc1O | 119%
38 | C[C@H]1O[C@H](O[C@H]2[C@H](O)[C@@H](O)[C@@H](O[C@H]3[C@H](O)[C@@H](O)C(O)O[C@@H]3CO)O[C@@H]2CO)[C@H](O)[C@@H](O)[C@@H]1N[C@H]1C=C(CO)[C@@H](O)[C@H](O)[C@H]1O (stereo not given in full) | 107%
39 | C=CC(C1=CC(=O)C(OC)=CC1=O)c1ccccc1 (stereo not given) | 113%
40 | CC(=O)Oc1cc(OC(C)=O)c2c(c1)O[C@H](c1ccc(OC(C)=O)c(OC(C)=O)c1)[C@H](OC(C)=O)C2 | 108%
